Source: PubChem
Rows were chosen to be rich in hits. Some 3.9% of all compounds tested hit in one or more screens of this group.
BoNT-F LC inh – BoNT/F light chain protease inhibitors, primary screen, biochemical, flow cytometry, MLPCN library. Botulinum neurotoxin type F light chain protease (Clostridium botulinum). Multiplex microsphere protease cleavage assay. inhibition, % at 10 µM. hit rate 0.22% among 360,000. AID 588497, 2011; in the data active = inhibition above about 35%, passing the limit was not always enough; inconclusive = no clear call, values can overlap the other calls; note: plate controls were buffer without enzyme for full effect and enzyme alone for no effect
BoNT-A LC inh2 – BoNT/A light chain protease inhibitors, primary screen, biochemical, flow cytometry, MLPCN library | inhibition, % at 10 µM | hit rate 0.17% among 360,000 | multiplex microsphere protease substrate cleavage | AID 588499, 2011 | Botulinum neurotoxin type A light chain protease (Clostridium botulinum A str. ATCC 3502); note: plate controls were buffer without enzyme for full effect and enzyme alone for no effect
Autofluor counter – counter-screen for toxin protease inhibitors: compound fluorescence. compound autofluorescence counterscreen, microsphere flow cytometry; hits give high values. fluorescence intensity (no concentration beside the values). hit rate 3.1% among 360,000. AID 624483; in the data active = fluorescence intensity above about 16000; inconclusive = no clear call, values can overlap the other calls
3CLpro inhibitor – SARS-CoV 3CLpro protease inhibitors, primary screen, biochemical, quenched FRET | inhibition, % at 6 µM | recombinant SARS-CoV 3CLpro, quenched FRET peptide cleavage | Replicase polyprotein 1ab (Severe acute respiratory syndrome coronavirus), P0C6X7 | hit rate 0.14% among 290,000; in the data active = inhibition above about 12%
CCHF vOTU inh – CCHFV vOTU protease inhibitors, primary screen, biochemical, Pep-AMC substrate, fluorescence; Crimean-Congo hemorrhagic fever virus L polyprotein viral ovarian tumor (vOTU) protease …; inhibition, % at 11.5 µM; hit rate 0.55% among 370,000; in the data active = inhibition above about 30%; note: 0% = vehicle wells with enzyme and 100% = no enzyme wells
Anthrax LF prot – Bacillus anthracis LF protease inhibitors, primary screen, biochemical, multiplex microsphere, MLPCN library; Lethal factor (Bacillus anthracis), P15917; multiplex microsphere protease cleavage assay; inhibition, % at 10 µM; hit rate 0.12% among 360,000; note: plate controls were buffer without enzyme for full effect and enzyme alone for no effect
Target sequence (P15917 whole entry, looked up): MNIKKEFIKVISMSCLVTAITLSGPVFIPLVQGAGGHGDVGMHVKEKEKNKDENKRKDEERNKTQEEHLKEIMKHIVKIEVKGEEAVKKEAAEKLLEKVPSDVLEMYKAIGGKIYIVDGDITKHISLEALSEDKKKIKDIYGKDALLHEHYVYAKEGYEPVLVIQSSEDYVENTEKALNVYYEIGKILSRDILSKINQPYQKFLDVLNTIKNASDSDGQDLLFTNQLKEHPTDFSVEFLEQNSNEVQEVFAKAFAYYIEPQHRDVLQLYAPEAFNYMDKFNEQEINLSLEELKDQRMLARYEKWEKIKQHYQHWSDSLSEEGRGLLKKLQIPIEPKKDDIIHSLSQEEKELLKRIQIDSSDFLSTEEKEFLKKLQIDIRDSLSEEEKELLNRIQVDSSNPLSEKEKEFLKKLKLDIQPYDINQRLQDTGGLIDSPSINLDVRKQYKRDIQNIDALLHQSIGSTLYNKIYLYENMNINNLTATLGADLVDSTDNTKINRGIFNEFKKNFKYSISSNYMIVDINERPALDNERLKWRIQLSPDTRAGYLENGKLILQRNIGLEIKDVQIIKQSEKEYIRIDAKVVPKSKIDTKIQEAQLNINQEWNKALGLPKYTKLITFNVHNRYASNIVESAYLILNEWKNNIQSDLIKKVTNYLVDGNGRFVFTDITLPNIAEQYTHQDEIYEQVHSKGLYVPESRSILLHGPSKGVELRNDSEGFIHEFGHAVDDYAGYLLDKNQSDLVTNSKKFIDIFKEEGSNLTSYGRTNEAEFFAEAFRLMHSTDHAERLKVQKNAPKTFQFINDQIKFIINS
Numbers without * were called inactive; ? = inconclusive; . = not tested or not shown. Cut-off read from the data, not from the text of the source, unless noted: active = inhibition above about 30%; inconclusive = no clear call, values can overlap the other calls; inactive = below that.

SMILES	BoNT-F LC inh	BoNT-A LC inh2	Autofluor counter	3CLpro inhibitor	CCHF vOTU inh	Anthrax LF prot
O=C(NC(=S)Nc1ccc2c(c1)OCCO2)c1ccccc1	-7	?	25451*	1	-14	-3
CCSc1cnn(-c2ccccc2)c(=O)c1SCC	-1	0	10919	-2	-8	-2
Cc1nn(Cc2c(F)c(F)c(F)c(F)c2F)c(C)c1NC(=O)c1cccc(COc2ccccc2Cl)c1	4	3	20980*	4	-2	-10
COc1cccc(NC(=O)Cn2c(SCC(=O)N3CCOCC3)nc3ccccc32)c1	-2	?	16158*	2	-6	-5
Cc1cc(NS(=O)(=O)c2ccc(NC(=O)COc3ccccc3Cl)cc2)no1	-9	-4	24447*	-2	2	-4
CCc1c(C)nc2ncnn2c1N1CCCC(C(=O)Nc2ccc(NC(C)=O)cc2)C1 (centres undefined)	2	0	2476	5	-1	0
CCOC(=O)C(C(=O)OCC)=C1OC(=O)c2ccccc21	-1	0	23965*	-4	-4	-2
CCOC(=O)CNC(=O)CSc1nnc(-c2ccc(C(C)(C)C)cc2)n1-c1ccc(Cl)cc1	.	.	.	.	26	.
COc1ccc(C[N+]2=C(N)NC3=C(C)Cn4c(=O)n(-c5ccccc5)c(=O)n4C3C2)c(OC)c1 (centres undefined)	.	.	.	.	-2	.
COC(=O)CCC(=O)NNC(=O)c1cccc(Cl)c1	-7	-6	25239*	1	10	-2
CCOc1ccccc1C(=O)OCC(=O)Nc1ncc(C(F)(F)F)cc1Cl	-6	-6	21522*	6	1	0
CC1Cc2ccccc2N1C(=O)CSc1nnc2c(n1)[nH]c1ccccc12 (centres undefined)	-7	0	2464	0	0	0
CCOc1cc(NS(=O)(=O)c2ccc(OC)cc2)c(OCC)cc1NC(=O)c1ccco1	-2	0	22748*	2	-3	-2
CCOC(=O)c1[nH]c(C)c(C(=O)Nc2cccc(Cl)c2C)c1C	3	3	19613*	-3	-5	-4
CCn1c(SCC(=O)NCc2ccc3c(c2)OCO3)nnc1-c1c[nH]c2ccccc12	-5	0	3148	1	1	-1
Cn1c(=O)c2cc(S(=O)(=O)NC(Cc3ccccc3)C(=O)NCc3ccco3)ccc2n(C)c1=O (centres undefined)	-5	0	5559	0	5	6
Cc1ccccc1-c1nnc(SCC(=O)Nc2cccc(C)c2C)o1	5	?	19363*	2	-4	-3
CCOC(=O)N1CCC(NC(=O)CCc2c(C)nc3c(c(C)nn3C(C)(C)C)c2C)CC1	4	4	21418*	-3	2	1
O=C(NCc1ccccc1)[C@H]1CCCN1C(=O)[C@H]1CCCN1C(=O)c1ccc(F)cc1	.	.	.	.	-11	.
O=C(NNC(=O)c1ccccc1Br)c1ccc(SCC2CCCO2)c([N+](=O)[O-])c1 (centres undefined)	6	4	21390*	-1	-8	-1
O=C(NCc1cccc(C(F)(F)F)c1)C1CCN(c2ncccn2)CC1	2	1	22251*	4	-4	1
O=S(=O)(c1ccc(Br)s1)N1CCC(Cc2ccccc2)CC1	0	1	23471*	6	1	-2
CCOC(=O)C1CCN(C(=O)CSc2cc(=O)n(CC)c3ccccc23)CC1	-6	-3	16952*	-3	-15	0
CCCCNC(=O)CCCCCn1c(=O)[nH]c2cc(OC)c(OC)cc2c1=O	-1	?	19264*	3	-7	-11
Cc1ccc(C(=S)NCS(=O)(=O)c2ccc(C)cc2)cc1	-4	-2	23970*	-4	6	-2
SMILES	BoNT-F LC inh	BoNT-A LC inh2	Autofluor counter	3CLpro inhibitor	CCHF vOTU inh	Anthrax LF prot
O=[N+]([O-])c1ccc(O)c(/C=N/n2c(-c3ccccc3)n[nH]c2=S)c1	9	1	3399	-2	-7	11
CCOC(=O)C1CCN(Cc2ccc(F)cc2)CC1	1	0	16511*	2	-1	-1
O=C(Nc1ccccc1NC(=O)c1ccco1)c1ccco1	1	0	22408*	1	8	-2
Cc1cc(C)cc(CC2CC(=O)N(c3ccc(Cl)cn3)C2=O)c1 (centres undefined)	1	1	22513*	1	-9	-4
CCOc1ccc(OCC)c(NC(=O)C2CCN(c3ncccn3)CC2)c1	-7	?	22945*	-6	-7	-2
O=C(CSCCO)Nc1cccc2ccccc12	-4	?	22778*	1	5	-3
O=C(CSc1nc2ccccc2nc1N1CCCCC1)NCc1ccc(Cl)cc1Cl	.	.	.	.	7	.
O=C(CCc1nc(-c2ccccc2)no1)NCc1ccco1	-11	1	4955	-4	-2	-5
C=CCOc1c(CNc2ccc(C(=O)O)cc2)cccc1OC	-3	0	2150	-5	1	-2
O=C(c1cc(-c2ccccc2)nc2ccccc12)N1CCC2(CC1)OCCO2	-2	-1	23724*	0	0	0
Cc1ccc(CN2CCCCC(NC(=O)c3ccc4ccccc4c3)C2=O)cc1 (centres undefined)	.	.	.	.	5	.
COc1cccc(CNC(=O)C2CSC3(C)CCC(=O)N23)c1 (centres undefined)	29	12	17016*	.	3	3
NC(=O)C(c1ccc(Cl)cc1Cl)c1ncc(C(F)(F)F)cc1Cl (centres undefined)	0	?	19681*	0	19	0
COc1ccc(CC(=O)N/N=C/c2cccs2)cc1OC	49*	2	3446	6	6	-10
COc1ccc2c(=O)c3c(=O)n(Cc4ccco4)c(-c4cc(OC)c(OC)c(OC)c4)nc3oc2c1	2	1	16166*	2	-1	-1
FC(F)(F)c1cccc(NC2=NCCCS2)c1	5	-1	4020	-8	8	-1
CCC(CO)NCc1ccc(Br)cc1 (centres undefined)	-5	0	2644	2	-10	0
O=Cc1ccc([B-](F)(F)F)o1	.	.	.	.	3	.
CN1C(=O)C2(Nc3ccccc3-c3nc4ccccc4n32)c2ccccc21 (centres undefined)	-2	-2	23406*	-4	2	-5
CCCOC(=O)Nc1ccc(N2CCCCC2)cc1	1	2	22287*	2	2	-3
Cc1ccc(C(=O)N2CCC[C@@H]2C(=O)N2CCC[C@H]2C(=O)NCc2ccccc2)cc1C	.	.	.	.	-3	.
O=C(c1cccnc1)N1CCc2ccccc21	10	8	20167*	-3	8	-6
O=S1(=O)CC2c3ccccc3CN2CN1Cc1ccccc1 (centres undefined)	.	.	.	.	-5	.
Cc1nc2ccc(S(=O)(=O)NCC(=O)NCc3ccccc3C)cc2s1	.	.	.	.	0	.
CCOC(=O)N[C@@H](Cc1cccnc1)C(=O)N1CCC[C@H]1C(=O)NCCc1ccccc1Cl	.	.	.	.	-6	.
